Compound activity deposited in PubChem by National Center for Advancing Translational Sciences (NCATS).
ATXN2 expr inh: Primary qHTS for Inhibitors of ATXN expression; HEK-293 ATXN2-luciferase reporter, luminescence, 24 h; Potency, µM (series often up to 57 µM), for the others: at the highest dose activity change, negative = inhibition, actives largely listed as inhibitors; actives 0.72% (n = 360,000); also: % is scaled to controls: 0 for no effect and ±100 for the full control effect; nearly all actives have a fitted effect of over 55% in size
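ATXN2-luciferase reporter cells (luciferase flanked by upstream and downstream ATXN2 gene portions) were treated 24 h at 37 °C with compounds at up to 57 uM. SteadyGlo luminescence gave expression; GF-AFC fluorescence gave viability.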
HepG2 tox: qHTS for Inhibitors of TGF-b: Cytotox Counterscreen. Potency, µM (titrated, usually from 46.1 µM), for the others: top-dose activity change, negative = cytotoxicity, most hits filed as cytotoxic. HepG2 CAGA-GFP viability, ATP luminescence, 18 h. AID 588856, 2011. actives 0.76% (n = 410,000)
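CellTiter-Glo luminescence gave cytotoxicity after 18 hours at 37 degrees C. The cells were HepG2 CAGA-GFP in 1% FBS DMEM, stimulated with 500 pg/mL TGF-beta after compound addition. %Activity was normalised to no-cell wells (complete cell-killing) and DMSO (no toxicity), and curves were fitted and classified.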
S2 tox: Viability Counterscreen for Primary qHTS for Inhibitors of ATXN expression; S2 cells (HEK-293 line with an ATXN2-luciferase reporter) viability, CellTiter-Fluor protease fluorescence, 24 h; Potency, µM (top dose mostly 56.7 µM), hits mostly cytotoxic; actives 0.49% (n = 400,000); also: nearly all actives have a fitted effect of over 40% in size
DT40 TDP1 no CPT: qHTS for Inhibitors of human tyrosyl-DNA phosphodiesterase 1 (TDP1): qHTS in cells in absence of CPT. DT40 Tdp1-/- hTDP1 cells, no CPT, ATP luminescence, 48 h. Potency, µM (series often up to 46.2 µM), inactives show top-dose activity change, negative = growth inhibition, actives largely listed as inhibitors. actives 15% (n = 420,000); also: % is scaled to controls: 0 for no effect and ±100 for the full control effect; nearly all actives have a fitted effect of over 55% in size
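Readout: luminescence from CellTiter-Glo after 30 min in the dark at RT. Cells: DT40 Tdp1-/- with stable hTDP1, 400/well. Exposure: compounds alone, ≥48 hr, 37 °C.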
TGFb SMAD3 inh: qHTS for Inhibitors of TGF-b; actives 1.2% (n = 410,000); Potency, µM (top dose mostly 46.1 µM), for inactives: top-dose activity, negative = inhibition, actives largely listed as inhibitors; HepG2 CAGA-GFP TGF-b/SMAD3 reporter, GFP fluorescence, 18 h; TGF-beta stimulated, 500 pg/mL final; AID 588855, 2011; also: % is scaled to controls: 0 for no effect and ±100 for the full control effect; nearly all actives have a fitted effect of over 65% in size
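HEPG2 CAGA-GFP cells (1000/well, DMEM with 1% FBS) were pre-incubated 2 h at 37 degrees C, given compound by pin tool, then stimulated with TGF-beta at 500 pg/mL final for 18 h before per-cell GFP fluorescence imaging.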
DT40 TDP1 CPT: qHTS for Inhibitors of human tyrosyl-DNA phosphodiesterase 1 (TDP1): qHTS in cells in presence of CPT; actives 12% (n = 420,000); chicken DT40 Tdp1-/-;hTDP1 cells + 20 nM CPT, ATP luminescence, 48 h; Potency, µM (titrated, usually from 46.2 µM), for the others: top-dose activity change, negative = growth inhibition, hits mostly inhibitors; AID 686979, 2013; also: % is scaled to controls: 0 for no effect and ±100 for the full control effect; nearly all actives have a fitted effect of over 55% in size
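Cell growth measured by CellTiter-Glo luminescence after a minimum 48 h, 37 C compound exposure with 20 nM CPT in Tdp1-knockout DT40 cells stably expressing hTDP1, seeded 400/well; qHTS titration format.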
Starred values were filed as active, the others as inactive; i = inactive; u = inconclusive; x = no result given; ! = repeats disagree; [ ] = dose if it differs, or a comment. Compounds with a hit are over-represented: about 17% of the library has one in this group of screens. Calls follow the shape of the dose curve; as a rule, active = well fitted curve in the direction sought with a large enough effect; inconclusive = small, poorly fitted or top-dose-only effect, or another doubt; inactive = no such curve, though single readings can be large; an effect the other way counts as inactive or inconclusive. Potency is read from the fitted curve at half-maximal effect.

SMILES	ATXN2 expr inh	HepG2 tox	S2 tox	DT40 TDP1 no CPT	TGFb SMAD3 inh	DT40 TDP1 CPT
Cc1cc(Cl)ccc1OC(C)C(=O)Nc1ccc(C(=O)Nc2ccccc2C(=O)O)cc1 (centres undefined)	-21.2%	-50.5%	i	u	u	u
Cc1cc2ccccn2c1C(=O)c1ccc(F)cc1	11.5%	-3.5%	i	u	-22.7%	-3.5%
O=C(Nc1ccc2c(c1)OCCO2)C(=O)c1c[nH]c2ccccc12	-41.3%	-10.8%	u	u	-14.1%	10.3µM*
O=C(CSc1nc(-c2ccccc2)[nH]c1-c1ccc(F)cc1)NC1CCCC1	x	-27.4%	x	u	u	u
COc1ccc(Cl)cc1NC(=O)c1ccoc1C	-15.0%	-7.2%	i	-12.2%	31.0%	-14.9%
CN(C)c1ccc(/C=C/c2nc3ccccc3s2)cc1Cl	x	-33.7%	x	2.82µM*	u	5.01µM*
O=C(CCl)Nc1nc(-c2ccco2)c(-c2ccco2)s1	-0.7%	8.6%	i	u	-19.5%	u
CCCOC(=S)NC(=O)c1sc2ccccc2c1Cl	7.1%	-2.6%	i	-19.3%	-11.6%	-12.9%
CCSc1nnc(NC(=O)CSc2nnc(CNC(=O)c3ccc(OC)c(OC)c3)o2)s1	0.0%	-8.0%	i	-8.7%	4.8%	-15.8%
COc1ccc(Cl)cc1NC(=O)C(C)N1CCN(C/C=C/c2ccccc2)CC1 (centres undefined)	u	-29.3%	u	20.6µM*	u	u
COCCn1c(=O)c(CCc2ccccc2)nc2cnc(OC)nc21	x	x	x	u	x	-1.9%
NCCCCCCCCCCNS(=O)(=O)c1cccc2c(Cl)cccc12	x	-102.5%	x	12.6µM*	u	u
Cc1ccc(C(=O)Sc2cccccc2=O)cc1	u	1.41µM*	x	0.517µM*	0.891µM*	0.731µM*
COc1ccccc1S(=O)(=O)N(C)C[C@@H]1OCc2cnnn2CCCC(=O)N([C@H](C)CO)C[C@H]1C	-1.6%	-1.9%	i	-22.4%	5.5%	-3.3%
Cc1cc(NC(=O)CSc2nc(C(C)(C)C)nc3ccccc23)no1	4.5%	-59.9%	u	u	u	u
CCOC(=O)C1CCCN(C(=O)c2cc3ccccc3oc2=O)C1 (centres undefined)	x	6.3%	i	-2.1%	u	-4.3%
COc1ccccc1C(=O)c1c(N)c(-c2nc(-c3ccccc3)cs2)c2ccccn12	3.0%	-0.1%	i	20.6µM*	0.0%	18.4µM*
CCc1nc2ccc(C(=O)Nc3cccc(NS(C)(=O)=O)c3)cn2c1N(C)CCN1CCOCC1	3.7%	-1.4%	i	-4.5%	-6.4%	4.4%
COc1ccccc1-c1nnc(NC(=O)c2ccc3c(c2)OCO3)s1	-25.5%	3.8%	u	2.06µM*	5.3%	2.31µM*
CCOC(=O)c1cnc2ccc(C)cc2c1NCCc1ccc(OC)c(OC)c1	-13.5%	-51.0%	i	14.6µM*	11.2µM*	14.6µM*
Cc1ccnc2ccc(-c3nc4ccccc4o3)cc12	106.2%	-18.4%	i	10µM*	18.1%	20.6µM*
Nc1nc2cc(Cl)ccc2cc1C(=O)NCCCc1ccccc1	-21.9%	x	i	14.6µM*	x	u
O=C(CSc1ccc(Cl)cc1)N1CCN(c2c(Cl)cccc2[N+](=O)[O-])CC1	20.0%	1.6%	i	14.6µM*	u	16.4µM*
O=C(O)Cc1coc2cc3c(cc12)CCC3	10.1%	11.7%	i	2.3%	-13.5%	10.5%
